Bioassay records as filed in PubChem.
SKN-1 block: blocks SKN-1 activity in C. elegans. C. elegans VP596 Pgst-4::GFP/RFP ratio, acrylamide-induced, 24 h. inhibition, % at 21.8 µM. 360,000 compounds, 0.49% hits. AID 624304;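 active = interference check ratio from 0.5 to 1.5 plus GFP to RFP signal ratio inhibition reaching or exceeding a fixed threshold, cut at about 30% in these data, passing the limit was not always enough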
MEKK2 mut-MEK5: signal of MEK5 binding to mutant human MEKK2 PB1 domain | percent response, % at 10 µM | 290,000 compounds, 0.35% hits | bead flow cytometry, Alexa488-MEK5 binding to MEKK2 mutant; in the data active = percent response above about 24%, passing the limit was not always enough
MEKK3 PB1 HTS: raises or lowers MEK5 binding to the human MEKK3 PB1 domain; binding response (% of control), % at 10 µM; Q99759; bead-based flow cytometry, Alexa488-MEK5 binding to MEKK3; actives lie on both sides; 0 = blocked by unlabeled MEK5, 100 = vehicle; 290,000 compounds, 1.4% hits;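 active = binding response more than 3 SD above or below the average of its plate-row segment, actives on both sides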;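 also: Alexa488 bead fluorescence after subtracting the streptavidin-only scavenger bead signal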
NRP1-CendR mod: NRP-1/CendR interaction modulation. FAM-RPARPAR peptide binding to NRP-1, fluorescence polarization. inhibition, % at 25 µM. 360,000 compounds, 0.85% hits;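 active = inhibition or corrected inhibition above about 18%, plus a signal ratio from 0.5 to 1.5, limit read from the data, passing the limit was not always enough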
Target sequence (O14786 whole entry, looked up): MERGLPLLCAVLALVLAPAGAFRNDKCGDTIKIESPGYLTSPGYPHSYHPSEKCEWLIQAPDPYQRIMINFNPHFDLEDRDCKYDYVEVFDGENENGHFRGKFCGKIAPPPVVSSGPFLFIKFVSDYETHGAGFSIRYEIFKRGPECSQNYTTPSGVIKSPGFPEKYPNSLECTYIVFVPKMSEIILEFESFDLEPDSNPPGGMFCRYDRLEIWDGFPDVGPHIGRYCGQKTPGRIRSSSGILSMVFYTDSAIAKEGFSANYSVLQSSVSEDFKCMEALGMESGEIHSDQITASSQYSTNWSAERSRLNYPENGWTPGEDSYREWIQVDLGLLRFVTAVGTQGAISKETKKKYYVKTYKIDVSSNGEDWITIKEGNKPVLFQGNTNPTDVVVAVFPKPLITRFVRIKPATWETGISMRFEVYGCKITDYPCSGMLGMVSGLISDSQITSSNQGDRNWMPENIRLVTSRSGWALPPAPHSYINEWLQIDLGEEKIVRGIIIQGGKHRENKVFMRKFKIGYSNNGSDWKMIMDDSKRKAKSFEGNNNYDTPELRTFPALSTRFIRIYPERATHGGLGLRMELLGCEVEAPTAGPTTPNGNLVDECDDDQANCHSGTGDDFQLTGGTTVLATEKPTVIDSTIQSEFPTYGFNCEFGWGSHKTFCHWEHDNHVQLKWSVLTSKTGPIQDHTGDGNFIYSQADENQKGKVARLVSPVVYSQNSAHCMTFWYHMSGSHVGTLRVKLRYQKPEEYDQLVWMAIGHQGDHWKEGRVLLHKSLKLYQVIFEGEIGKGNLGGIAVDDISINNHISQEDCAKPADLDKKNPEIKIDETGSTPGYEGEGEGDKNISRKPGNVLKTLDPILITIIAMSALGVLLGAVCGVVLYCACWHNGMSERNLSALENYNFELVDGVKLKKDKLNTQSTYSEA
MEKK2 WT-MEK5: raises or lowers MEK5 binding to wildtype human MEKK2 PB1 domain; 290,000 compounds, 1.1% hits; binding response (% of control), % at 10 µM; bead flow cytometry, Alexa488-MEK5 binding to MEKK2 WT; actives lie on both sides; in the data active = binding response below about 67% or above about 130%
MEKK2wt confirm: raises or lowers MEK5 binding to wildtype human MEKK2, retest. shares compounds with MEKK3 PB1 HTS. bead flow cytometry, Alexa488-MEK5 binding to MEKK2 WT; actives lie on both sides. binding response (% of control), % at 10 µM. 5,900 compounds, 2.4% hits. AID 1892; in the data active = binding response below about 16% or above about 210%; inactive = in between
MEKK2mut-MEK5: signal of MEK5 binding to mutant human MEKK2, retest; percent response, % at 10 µM; shares compounds with MEKK3 PB1 HTS; bead flow cytometry, Alexa488-MEK5 binding to MEKK2 mutant; AID 1893; 5,900 compounds, 2% hits; in the data active = percent response mostly above about 71%, no sharp cut-off; inactive = mostly below about 38%;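 also: higher means compound restores mutant binding toward wildtype level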
MEKK3-MEK5 inh: MEKK3-MEK5 PB1 inhibition, single concentration confirmation. shares compounds with MEKK3 PB1 HTS. AID 1894. binding response (% of control), % at 10 µM. 5,900 compounds, 1.8% hits. bead flow cytometry, Alexa488-MEK5 binding to MEKK3; stronger effect = lower value;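 active = binding response below 72% of control, or above a set upper limit, though filed actives all read lower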;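 also: 100% = DMSO only wells and 0% = binding blocked by excess unlabeled MEK5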
Numbers without * were called inactive; [ ] = another dose, or the depositor's remark. An excerpt weighted towards active compounds, which were near 3.2% of everything screened.

Results for CC[C@@H](C)[C@H](CN[C@H](CNC)C(C)C)NC[C@@H](C)c1ccc(CC(C)C)cc1 ?
SKN-1 block: 2; MEKK2 mut-MEK5: 22; MEKK3 PB1 HTS: 111; NRP1-CendR mod: 7; MEKK2 WT-MEK5: 185*; MEKK2wt confirm: 176; MEKK2mut-MEK5: 71*; MEKK3-MEK5 inh: 118

What do the screens show for `COC(=O)c1ccc(NC(=O)CSc2nnc(COc3ccccc3)n2C)cc1`?
SKN-1 block: 0; MEKK2 mut-MEK5: 24*; MEKK3 PB1 HTS: 113; NRP1-CendR mod: 2; MEKK2 WT-MEK5: 120; MEKK2wt confirm: 99; MEKK2mut-MEK5: 3; MEKK3-MEK5 inh: 105

How did Cc1ccc2nc(CSc3nnc(-c4ccco4)o3)cc(=O)n2c1 do in these assays?
SKN-1 block: 6; MEKK2 mut-MEK5: -3; MEKK3 PB1 HTS: 71*[inhibitor]; NRP1-CendR mod: -7; MEKK2 WT-MEK5: 91; MEKK2wt confirm: 105; MEKK2mut-MEK5: -1; MEKK3-MEK5 inh: 107

What do the screens show for `Cc1ccc(NC(=O)c2nc[nH]c2C(=O)N2CCN(C(=O)OC(C)(C)C)CC2)cc1`?
SKN-1 block: 17; NRP1-CendR mod: 14

How did COc1ccc(F)cc1C(=O)C1CCCN(C(=O)c2cccc(N(C)C)c2)C1 (stereo not drawn) do in these assays?
SKN-1 block: 7; MEKK2 mut-MEK5: 10; MEKK3 PB1 HTS: 100; NRP1-CendR mod: -3; MEKK2 WT-MEK5: 101

How did COc1ccc(CSc2nc3ccccc3c(=O)[nH]2)cc1F do in these assays?
SKN-1 block: -1; MEKK2 mut-MEK5: -23; MEKK3 PB1 HTS: 6.0*[inhibitor]; NRP1-CendR mod: 14; MEKK2 WT-MEK5: 9.0*[inhibitor]; MEKK2wt confirm: 100; MEKK2mut-MEK5: 0; MEKK3-MEK5 inh: 104

What do the screens show for `Fc1cccc(Cc2c(-c3ccco3)nc3c4ccccc4ccn23)c1`?
SKN-1 block: 23; NRP1-CendR mod: -35

What do the screens show for `O=C(/C(=N\Nc1ccc(Br)cc1)Sc1nnnn1-c1ccccc1)c1ccccc1`?
SKN-1 block: 20; MEKK2 mut-MEK5: -1; MEKK3 PB1 HTS: 130*; NRP1-CendR mod: 2; MEKK2 WT-MEK5: 104; MEKK2wt confirm: 107; MEKK2mut-MEK5: -2; MEKK3-MEK5 inh: 104

What do the screens show for `Cc1nnc(SCC(=O)Nc2sc3c(c2C#N)CCCC3)[nH]c1=O`?
SKN-1 block: -13; MEKK2 mut-MEK5: 12; MEKK3 PB1 HTS: 104; NRP1-CendR mod: -8; MEKK2 WT-MEK5: 104

How did CCOc1ccccc1-n1c(SCC(=O)N2CCCc3ccccc32)nnc1-c1cccnc1 do in these assays?
SKN-1 block: -8; MEKK2 mut-MEK5: -1; MEKK3 PB1 HTS: 132*; NRP1-CendR mod: 4; MEKK2 WT-MEK5: 104; MEKK2wt confirm: 112; MEKK2mut-MEK5: 4; MEKK3-MEK5 inh: 105

What do the screens show for `Cc1ccc(SCc2cc(-c3ccc(Cl)cc3)no2)cc1`?
SKN-1 block: 20; NRP1-CendR mod: 12

Results for O=C(O)c1ccc(/C=N/N2CCN(C3c4ccccc4-c4ccccc43)CC2)cc1 ?
SKN-1 block: 5; MEKK2 mut-MEK5: 0; MEKK3 PB1 HTS: 96; NRP1-CendR mod: -2; MEKK2 WT-MEK5: 94

What do the screens show for `COc1ccccc1/C=C/C(=O)NCC(=O)N/N=C(/C)c1ccco1`?
SKN-1 block: 8; MEKK2 mut-MEK5: -8; MEKK3 PB1 HTS: 94; NRP1-CendR mod: 1; MEKK2 WT-MEK5: 86

What do the screens show for `O=C(O)C1=CCC(c2ccc(Cl)c(Cl)c2)N(S(=O)(=O)c2ccc(F)cc2)C1c1cccc(F)c1` (stereo not drawn)?
SKN-1 block: 2; NRP1-CendR mod: -21

Results for Cc1ccc(-c2[nH]ncc2C(=O)c2ccccc2C)c(O)c1 ?
SKN-1 block: 3; MEKK2 mut-MEK5: 4; MEKK3 PB1 HTS: 101; NRP1-CendR mod: -6; MEKK2 WT-MEK5: 98

What do the screens show for `N/C(Cc1ccc([N+](=O)[O-])cc1)=N\OC(=O)COc1ccccc1Cl`?
SKN-1 block: 1; MEKK2 mut-MEK5: 1; MEKK3 PB1 HTS: 110; NRP1-CendR mod: -1; MEKK2 WT-MEK5: 105

What do the screens show for `C[N+](C)(CC#Cc1ccccc1)CC(=O)c1ccc(Cl)cc1`?
SKN-1 block: 5; MEKK2 mut-MEK5: -3; MEKK3 PB1 HTS: 93; NRP1-CendR mod: -18; MEKK2 WT-MEK5: 99

How did Cc1cc(=O)[nH]c(SCC(=O)NCc2ccco2)n1 do in these assays?
SKN-1 block: 16; MEKK2 mut-MEK5: 1; MEKK3 PB1 HTS: 100; NRP1-CendR mod: -30; MEKK2 WT-MEK5: 101

Results for N#CC1(C#N)C(C(N)=O)C1c1ccccc1 (stereo not drawn) ?
SKN-1 block: 9; MEKK2 mut-MEK5: -1; MEKK3 PB1 HTS: 106; NRP1-CendR mod: -54; MEKK2 WT-MEK5: 101

How did COc1ccc(NC(=O)Cc2c(F)cccc2Cl)c(OC)c1 do in these assays?
SKN-1 block: -6; MEKK2 mut-MEK5: -8; MEKK3 PB1 HTS: 1.0*[inhibitor]; NRP1-CendR mod: -12; MEKK2 WT-MEK5: 3.0*[inhibitor]; MEKK2wt confirm: 102; MEKK2mut-MEK5: -1; MEKK3-MEK5 inh: 100

Results for CCC12OC(=N)C(C#N)(C1C)C(C#N)(C#N)C(c1ccccc1)O2 (stereo not drawn) ?
SKN-1 block: 18; MEKK2 mut-MEK5: 0; MEKK3 PB1 HTS: 141*; NRP1-CendR mod: -4; MEKK2 WT-MEK5: 109; MEKK2wt confirm: 108; MEKK2mut-MEK5: 3; MEKK3-MEK5 inh: 103

Results for Clc1ccc(OCCOCCOc2cccc3cccnc23)c(Br)c1 ?
SKN-1 block: 1; MEKK2 mut-MEK5: 1; MEKK3 PB1 HTS: 137*; NRP1-CendR mod: -2; MEKK2 WT-MEK5: 109; MEKK2wt confirm: 111; MEKK2mut-MEK5: 16; MEKK3-MEK5 inh: 114

How did O=C(Nc1cc(Cl)cc(Cl)c1)C(c1ccccc1)N1CCCCC1 (stereo not drawn) do in these assays?
SKN-1 block: -7; MEKK2 mut-MEK5: 1; MEKK3 PB1 HTS: 153*; NRP1-CendR mod: 6; MEKK2 WT-MEK5: 122; MEKK2wt confirm: 118; MEKK2mut-MEK5: 6; MEKK3-MEK5 inh: 104

Results for COc1ccc(CN2CCNC(=O)C2CC(=O)NCCCn2cccn2)cc1C (stereo not drawn) ?
SKN-1 block: 4; MEKK2 mut-MEK5: 7; MEKK3 PB1 HTS: 103; NRP1-CendR mod: 3; MEKK2 WT-MEK5: 115

What do the screens show for `COc1ccc2nc(C)cc(N/N=C/c3cccc(OC)c3O)c2c1`?
SKN-1 block: -11; MEKK2 mut-MEK5: 72*; MEKK3 PB1 HTS: 116; NRP1-CendR mod: -38; MEKK2 WT-MEK5: 260*; MEKK2wt confirm: 236*; MEKK2mut-MEK5: 79*; MEKK3-MEK5 inh: 106

What do the screens show for `CC1CCC(C(C)C)C(OC(=O)Cn2c(-c3ccccc3)[n+](C)c3ccccc32)C1` (stereo not drawn)?
SKN-1 block: 8; MEKK2 mut-MEK5: -2; MEKK3 PB1 HTS: 99; NRP1-CendR mod: 10; MEKK2 WT-MEK5: 103
